In PubChem BioAssay AID488922 (Johns Hopkins Ion Channel Center, 2010):
The campaign covered roughly 310,000 compounds. About 3,800 (1.2%) were called active.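 The calls were made as follows: active = ratio B-score over 3 SD below the library mean, with starting fluorescence within 5 SD of its mean; inactive = the rest, inconclusive results apart.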 The list comes from a sample in which actives are over-represented; it also holds similar structures and randomly drawn compounds.

The compounds below were run against Potassium channel subfamily K member 9 (Homo sapiens) (UniProt Q9NPC2) (assay: KCNK9 potassium channel inhibitors, primary screen, HEK293 cells, thallium flux (AID 488922;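 as to B-score: negative B-score means less thallium flux so channel inhibition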)). Details: HEK293 KCNK9, FluxOR thallium flux fluorescence, at 10 µM; active compounds read low.
Sequence of Potassium channel subfamily K member 9 (Homo sapiens) (Q9NPC2 whole entry, looked up): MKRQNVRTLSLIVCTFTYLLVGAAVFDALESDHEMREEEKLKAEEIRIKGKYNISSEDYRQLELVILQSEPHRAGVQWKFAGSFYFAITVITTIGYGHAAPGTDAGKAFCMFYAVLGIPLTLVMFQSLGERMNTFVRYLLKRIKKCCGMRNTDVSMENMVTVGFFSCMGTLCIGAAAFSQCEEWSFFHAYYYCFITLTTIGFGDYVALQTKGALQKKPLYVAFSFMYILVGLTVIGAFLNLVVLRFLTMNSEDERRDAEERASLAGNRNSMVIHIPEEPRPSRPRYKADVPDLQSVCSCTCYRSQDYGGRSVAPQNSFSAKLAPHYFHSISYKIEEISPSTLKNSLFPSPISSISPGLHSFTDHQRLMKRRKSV

B-score, active:
CCOC(=O)C1=C(C)Nc2sc(C(=O)c3ccc(Br)cc3)c(N)c2C1c1ccc(C(=O)OC)cc1 (stereo not drawn) -9.37, CCCNC(=O)CSc1nc(Cc2ccccc2)nc2ccccc12 -7.59, CCC/C=C(\CCC)C(NC(=O)Cc1ccccc1)c1ccc(C(=O)OC)cc1 (stereo not drawn) -13.9, CCN(C(=O)COc1ccc(C(=O)c2ccccc2)cc1)c1ccccc1 -8.43, O=C(CSc1ncnc2scc(-c3ccccc3)c12)NCc1ccc2c(c1)OCO2 -6.9, C=CCOc1ccc(/C=N/NC(=O)C(C)Sc2ccccn2)cc1OCC (stereo not drawn) -8.3, O=C(Nc1ccc(Oc2ccccc2)cc1)c1ccco1 -10.1, O=C(COC(=O)c1ccccc1)Nc1ccccc1Sc1ccccc1 -9.75, O=C(OCC(=O)N(CCc1ccccc1)Cc1ccccc1)c1ccccc1[N+](=O)[O-] -17.6, Cc1ccc(-c2csc(NCCc3nc4cc(Cl)c(Cl)cc4n3CCOCCO)n2)cc1 -9.6, COc1ccccc1N1CCN(C(=O)c2cc3c(-c4ccc(Cl)cc4)nn(C)c3s2)CC1 -13.6, Oc1ccc(/C=N/N(Cc2ccccc2)c2ccccc2)cc1 -7.55, Cc1cccc2cc3c(N)c(C(=O)N4CCCc5ccccc54)sc3nc12 -6.79

B-score, inactive:
O=C(Nc1cccc(CCc2ccccn2)c1)c1ccc(Cl)cc1, CCNc1nc(-c2cc3ccccc3o2)cs1, O=c1c2c3c(sc2n(CCN2CCCC2)c(=O)n1Cc1ccccc1)CCCCC3, COc1ccc(OC)c(CNC(=O)CCc2nc(-c3cccs3)no2)c1, CC1(C)CC(=O)C(C2c3ccccc3S(=O)(=O)c3ccccc32)C(=O)C1, Cc1cc(NC(=O)CSc2nc3cc(Cl)ccc3c(=O)n2Cc2ccco2)no1, O=C(c1cc(-c2ccc(O)cc2)on1)N1CCCc2ccccc21, O=C(c1ccccc1Cl)N(Cc1ccccc1F)N1C(=O)CCCC1=O, COc1ccc(C)cc1NC(=O)NCCCCc1ccccc1, O=C(Nc1nonc1-c1ccc(Cl)cc1)c1ccco1, O=C(NCC(=O)N1CCCC(C(F)(F)F)C1)c1ccccc1F (stereo not drawn), Cc1ccccc1NC(=O)COc1cccc2c1CCNC2=O, CCn1c(C(O)c2cc(OC)ccc2OC)nc2ccccc21 (stereo not drawn), COc1ccccc1N1CCN(c2ccc([N+](=O)[O-])nc2)CC1, Cc1ccc(CSCC(=O)N(C)CC(=O)Nc2ccc(C)cc2)cc1, CN(C)c1ccc(/C=N/N(Cc2ccccc2)c2ccccc2)cc1, CCNCCC(=O)N1c2ccccc2Sc2ccc(NC(=O)OCC)cc21, O=C(Nc1ccccc1)c1ccco1, CC(=O)N1Cc2ccccc2CC1C(=O)O (stereo not drawn), CCOC(=O)C(=Cc1ccccc1OC)C(=O)OCC, Cc1ccc(S(=O)(=O)/N=C(/NC(=S)Nc2c(C)n(C)n(-c3ccccc3)c2=O)c2ccccc2)cc1, O=C(NCc1ccco1)c1ccc([N+](=O)[O-])cc1Cl, CN(Cc1c(F)cccc1Cl)S(=O)(=O)c1cccs1, COc1ccccc1NC(=O)c1cc(Cl)nnc1Cl, Cc1ccnc(SCCn2c(N(C)Cc3ccccc3)nc3c2c(=O)n(C)c(=O)n3C)n1, CCc1cc(=O)oc2cc(OCC(=O)N3CCCc4ccccc43)ccc12, N/C(=N\S(=O)(=O)c1ccc(Cl)cc1)N1CCOCC1, COc1cc(C(=O)OC2CCOC2=O)c([N+](=O)[O-])cc1OC (stereo not drawn), CC(C)(C)c1nnc(NC(=O)C2c3ccccc3Oc3ccccc32)s1, O=[N+]([O-])/C=C1\CCCCCN1, C=C1CCN([C@H](C(=O)NCc2cc(OC)c(OC)c(OC)c2)C(C)C)S(=O)(=O)c2ccccc21, CC(C)OCCCNC(=O)c1ccc(C2SCC(=O)N2Cc2ccco2)cc1 (stereo not drawn), CCOc1ccc2c(c1)C(c1ccc(C)cc1)=NNC(c1ccc(C)cc1)=N2, COc1cccc(NC(=O)CN(C)CC(=O)Nc2ccc3c(c2)CCC3)c1, COc1ccccc1-c1nc(SC)n[nH]1, COc1cccc(CNc2nc3nc4c(c(=O)n3[nH]2)CCC4)c1, COc1cc(C(=O)OCC(=O)N(CC(C)C)C2CCS(=O)(=O)C2)ccc1OCC(C)C (stereo not drawn), O=[N+]([O-])c1c(NCCO)cc(Sc2nc3ccccc3s2)c2nonc12, Cc1cc(C)n(-c2ccc(NC(=O)C3CCCCN3C(=O)c3cccs3)cc2)n1 (stereo not drawn), COc1cccc(CNC(=O)Cn2c(=O)oc3cc(S(=O)(=O)N4CCCCC4)ccc32)c1, O=C(CCl)NNc1nc(-c2ccccc2)c2cc(Cl)ccc2n1, COc1ccc(C2=NS(=O)(=O)N(C)C(C(=O)N3CCCCC3)=C2)cc1, CCC1CCC/C1=N\NC(=O)c1ccc(Cl)cc1 (stereo not drawn), COc1ccc(-n2c(=O)[nH]c3cc(C(=O)NCCc4ccc(OC)c(OC)c4)ccc3c2=O)c(OC)c1, CCCc1nc2ccccc2c(=O)n1/N=C/c1ccc(O)c(O)c1, Cn1nc(C(F)(F)F)c2cc(C(=O)N3CCOCC3)sc21, Cc1c(CCC(=O)O)c(=O)oc2c(C)c(OCc3ccccc3Cl)ccc12, CCC(c1nnnn1Cc1ccco1)N(Cc1cc2cc(OC)ccc2[nH]c1=O)C1CCCCC1 (stereo not drawn), COc1ccc2c3c(c(=O)oc2c1OCC(=O)C(C)(C)C)CCCC3, O=C(CCl)N(Cc1cccc([N+](=O)[O-])c1)c1cccc(Cl)c1, CCCCNC(=O)N1CCN(S(C)(=O)=O)CC1, CC(C)c1c(C(=O)N/N=C/c2ccccc2C(=O)O)nnn1-c1nonc1N, COc1ccc2[nH]c(C)c(CCN(Cc3cccs3)C(=S)Nc3ccccc3OC)c2c1, C=CCSc1nc(Cc2ccc(Cl)cc2)nc2ccccc12, Fc1ccccc1C(c1nnnn1Cc1ccc2c(c1)OCO2)N1CCN(Cc2ccccc2)CC1 (stereo not drawn)
